A selection: hits, their analogues and other compounds. The true share with any hit is near 3.3%.
12-hLO inh: blocks human 12-lipoxygenase activity. P18054. purified 12-hLO, xylenol orange hydroperoxide absorbance. Potency, µM (titrated, usually from 57.1 µM), actives largely listed as inhibitors. 0.12% of 150,000 active. AID 1452; further: nearly all actives have a fitted effect of over 55% in size
Target sequence (P18054 whole entry, looked up): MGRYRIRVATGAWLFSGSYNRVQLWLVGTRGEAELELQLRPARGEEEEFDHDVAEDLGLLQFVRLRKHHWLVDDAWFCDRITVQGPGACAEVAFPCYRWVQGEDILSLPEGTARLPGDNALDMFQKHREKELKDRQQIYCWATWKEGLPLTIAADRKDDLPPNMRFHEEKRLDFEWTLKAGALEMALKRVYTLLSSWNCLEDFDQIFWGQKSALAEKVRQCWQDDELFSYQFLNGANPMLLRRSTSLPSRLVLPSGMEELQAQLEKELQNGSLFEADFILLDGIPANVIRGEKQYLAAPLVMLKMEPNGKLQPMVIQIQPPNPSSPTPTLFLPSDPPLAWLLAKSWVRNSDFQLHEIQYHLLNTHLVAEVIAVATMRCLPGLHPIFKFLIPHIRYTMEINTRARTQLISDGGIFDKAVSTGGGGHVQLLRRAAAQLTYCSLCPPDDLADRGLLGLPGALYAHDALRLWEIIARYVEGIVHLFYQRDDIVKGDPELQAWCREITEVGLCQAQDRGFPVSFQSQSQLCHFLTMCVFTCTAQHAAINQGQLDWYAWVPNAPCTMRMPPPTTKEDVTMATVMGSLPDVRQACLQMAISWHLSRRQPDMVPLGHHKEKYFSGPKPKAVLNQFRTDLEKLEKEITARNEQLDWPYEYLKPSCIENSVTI
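150 nM 12hLO, 25 mM Hepes pH 7.0 + 0.01% Triton X-100; cpd preinc 15 min RT; 40 uM arachidonic acid, 30 min RT; Fe-XO 30 min; A573/A405 ratio as read-out.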
HTT aggregate: mutant huntingtin aggregation inhibition | Potency, µM (doses to about 46.1 µM), hits mostly inhibitors | 1.1% of 220,000 active | PC12 HttQ103-GFP aggregates, Acumen cytometry, 40 h; further: nearly all actives have a fitted effect of over 60% in size
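Quantitative HTS on tebufenozide-induced (100 nM) PC12 cells stably expressing polyQ103 Huntingtin exon 1–GFP. Reduction of bright GFP aggregates, detected by laser scanning cytometry after lysis, identified actives across the titration.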
NPSR antagonist: neuropeptide S receptor (human) antagonism, cAMP. Q6W5P4. CHO-NPSR cells, cAMP TR-FRET, antagonist mode. Potency, µM (series often up to 38.3 µM), most hits filed as inhibitors. 1% of 220,000 active. AID 1461; further: nearly all actives have a fitted effect of over 50% in size
HTT ATP protect: protects HTT-Q103 PC12 cells, measured by ATP; PC12 HTT-Q103 induced, cytoprotection, ATP luminescence, 40 h; Potency, µM (doses to about 56.4 µM), actives largely listed as activators; 0.14% of 230,000 active; AID 1471; further: nearly all actives have a fitted effect of over 45% in size
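ATP quantification (ATPlite) reports survival of PC12 cells in which tebufenozide, 100 nM final, switches on Htt exon 1 with 103 glutamines linked to GFP; compounds are titrated.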
PNC assembly inh: perinucleolar compartment assembly inhibition. 3.1% of 140,000 active. activity change (PNC), negative = inhibition, % at 10 µM. AID 2417. PC3M PTB-GFP, PNC prevalence imaging, 16 h; active compounds read low;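 active means readout at or below -70, meaning at least 70% loss of cells showing the perinucleolar compartment, a nuclear body marking cancer cells; inconclusive means readout between -30 and a set limit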
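PC3M cells stably expressing PTB-GFP, 750–1000 cells/well, treated 16 h at 37 °C with compound (23 nl of library stock), in duplicate. After paraformaldehyde fixation and Hoechst stain, imaged at 20x; PNC prevalence scored by image analysis.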
IMPase cell inh: IMPase inhibition in cells. CHO-M1 cells, IP1 accumulation, HTRF TR-FRET ratio. 120,000 tested, under 10 active. inhibition (IP1 accumulation), % at 46.1 µM. AID 901; active means well fitted curve in the direction sought with a large enough effect in the signal ratio, not every such curve was filed as active; inconclusive means small, poorly fitted or top-dose-only effect, or a change in a side signal; inactive means no such curve, though single readings can be large or run the other way; the % refers to the signal ratio;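 further: cells stimulated with carbachol in lithium chloride buffer; higher means more IMPase inhibition seen as more IP1 and lower FRET ratio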
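Measured: the HTRF emission ratio (665/620 nm) plus the 620 nm donor channel, each fitted to the Hill equation to give AC50. Cells were CHO-M1 given compounds up to 46 uM and a 30 min carbachol stimulation at 37C.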
Hits are given with their value; . = inactive; ? = inconclusive; / = no result shown; [ ] = remark or other dose. Unless noted, the call rests on the fitted dose curve; in most records, active means well fitted curve in the direction sought with a large enough effect; inconclusive means small, poorly fitted or top-dose-only effect, or another doubt; inactive means no such curve, though single readings can be large; an effect the other way counts as inactive or inconclusive.

SMILES	12-hLO inh	HTT aggregate	NPSR antagonist	HTT ATP protect	PNC assembly inh	IMPase cell inh
O=C(NCCN1CCOCC1)c1ccc2c(c1)N(Cc1ccccc1)C(=O)CS2	.	.	.	.[10 µM]	.	.
O=C(NNS(=O)(=O)c1ccccc1)C1CCN(S(=O)(=O)c2ccc(Cl)cc2)CC1	.	.	.	.[10 µM]	-100	.
CCCN(Cc1ccccc1)C(=S)Nc1cccc(C(F)(F)F)c1	.	.	.	.[10 µM]	.	/
COc1ccc(CC(=O)Nc2ccc(-c3nnc(-c4ccccc4)o3)cc2)cc1OC	.	.	?	.[10 µM]	.	.
COc1cccc(-n2nnc3c(=O)n(Cc4c(F)cccc4Cl)cnc32)c1	.	3.16µM	.	.[0.074 µM]	.	.
Cc1c(C#N)c(NC(=O)CCl)n(Cc2ccc(F)cc2)c1C	/	6.3µM	.	.	/	/
O=c1[nH]c(CSc2cccc[n+]2[O-])nc2ccccc12	/	.[9.22 µM]	?	.[10 µM]	/	/
CS(=O)(=O)c1ccc(C(=O)N2CCN(Cc3ccccc3)CC2)cc1	/	.	.	.[10 µM]	/	/
CC1CCN(c2ccc([N+](=O)[O-])cc2C(=O)O)CC1	.	?	.	.[10 µM]	.	.
CC(=O)N=c1sc2nc3ccccc3nc2n1N(C(C)=O)C(C)=O	.	.	12.6µM	.	.	?
Cc1cccc(-c2nnc(SCC#N)n2C)c1	/	/	.	/	/	/
O=S(=O)(Oc1ccc(Cl)cc1)c1cccc2cccnc12	/	.[9.22 µM]	.[7.67 µM]	.[10 µM]	/	/
CCc1cc(C(=O)NNC(=S)NC(C)c2ccccc2)cs1 (stereo not drawn)	.	18µM	.	.	.	.
CCCCN(CC)S(=O)(=O)c1ccc(C(=O)Nc2nnc(-c3ccccc3Cl)o2)cc1	.	10µM	.	.[10 µM]	.	.
CC(Oc1ccc(F)cc1)C(=O)/C=C\N(C)C (stereo not drawn)	.	.	.	.[10 µM]	-88	.
CCCn1c2c(c(O)c(C(=O)Nc3ncccc3O)c1=O)CCCC2	.	12.6µM	.	.	?	.
CNc1ccc(O)cc1	.	/	/	.	/	/
Cc1cccc(-c2nc(SCC(=O)Nc3ccc4c(c3)OCO4)c(-c3ccccc3)[nH]2)c1	/	/	/	/	/	.
COc1cc(C(=O)Oc2ccccc2/C=N/NC(=O)c2ccc(Cl)cc2)cc(OC)c1OC	.	2.8µM	.	.[10 µM]	?	/
Cn1c(=O)c2c(nc(CN3CCC(C(N)=O)CC3)n2Cc2ccccc2F)n(C)c1=O	.	.	.	.	-115	.
CCN(CC)S(=O)(=O)c1ccc(NC2CCCc3ccccc32)nc1 (stereo not drawn)	.	.	.	.[10 µM]	-100	.
CC(=O)c1ccc(NC(=O)c2cc(Cl)nc3ccccc23)cc1	/	.	.	.	/	/
N#Cc1c(NC(=O)c2ccccc2Cl)n(Cc2ccccc2)c2nc3ccccc3nc12	.	?	.	.[10 µM]	?	.
O=c1c(-c2ccc(F)cc2)nc2cncnc2n1Cc1ccccc1	/	/	/	.	/	/
Cc1cccc2cc(CN(CCN(C)C)C(=S)Nc3ccccc3)c(=O)[nH]c12	.	.	.	.[10 µM]	-99.3	.
SMILES	12-hLO inh	HTT aggregate	NPSR antagonist	HTT ATP protect	PNC assembly inh	IMPase cell inh
Cc1c(C#N)c(NC(=O)CCl)n(Cc2cccs2)c1C	/	20µM	.	.[10 µM]	/	/
CN(C(=O)COC(=O)CNC(=O)C12CC3CC(CC(C3)C1)C2)C1CCS(=O)(=O)C1 (stereo not drawn)	.	.	.	.[10 µM]	-121	/
O=C(NCCOC(=O)c1ccncc1)c1ccccc1	.	.	.	.	.	.
Fc1ccc(Nc2ncncc2-c2ccoc2)cc1	/	/	/	.	/	/
COc1ccc(OC)c(NC(=O)C2CCN(Cc3cnn(-c4ccccc4)c3-n3cccc3)CC2)c1	.	.	.	.	-88	.
CCN(CC)c1ccc(C(=O)N/N=C/c2ccccc2OC(F)F)cc1	/	10µM	.	.[10 µM]	/	/
COc1ccc(OCC(=O)N/N=C/C=C/c2ccccc2)cc1	.	.	.	.[10 µM]	-115.1	.
C[N+](C)(C)c1cc2c(nn1)Nc1ccccc1S2	.[11.4 µM]	/	/	.[10 µM]	/	/
CCOC(=O)c1cccc(NC(=O)CSc2nc3ccccc3c(=O)n2CCOC)c1	.	.	.	.	?	.
CC(=O)Nc1ccc(S(=O)(=O)Nc2ccc(Cl)nn2)cc1	.	.	.	.[10 µM]	.	/
Cc1ccc(CS(=O)(=O)c2ncn[nH]2)cc1	/	.	.	.	/	/
Nc1nc(CSCc2ccccc2)nc(N2CCOCC2)n1	.	.	.	.[10 µM]	-106.5	.
CCNc1nc(Oc2ccc(=O)[nH]n2)nc(N2CCOCC2)n1	.	.[9.22 µM]	.	.	?	.
COc1ccc(NC(=O)CNC(=O)c2cccs2)cc1Cl	/	.	.	.	/	/
O=C(OCc1cc2ccccc2[nH]c1=O)c1ccncc1	.	.	.	.[0.074 µM]	-100	?
COc1ccc(-c2[nH]nc3c2C(c2ccc(OC(=O)N4CCOCC4)cc2)C(C#N)=C(N)O3)cc1 (stereo not drawn)	.	.	12.6µM	.	.	.
CC1=NN=C(c2ccccc2)C(c2c[nH]c3ccccc23)N1O (stereo not drawn)	.	.	.	/	-114	/
COc1ccc(C(=O)N2CCC[C@@]3(CCN(C(=O)Nc4cccc(C#N)c4)C3)C2)cc1	.	/	/	.	/	/
CCCCCC1C(=O)C[C@@H]2CCN3C(=O)CCC[C@H]1[C@H]23 (stereo partly drawn)	.[0.00818 µM]	/	/	.	/	/
c1nnc(NC2=NCCCCC2)s1	.	.	.	.[10 µM]	.	.
CSc1cnn(-c2ccccc2)c(=O)c1SC	.	.[9.22 µM]	?	.	.	?
CCCCCCCC(=O)OC[C@H](CO)OC(=O)CCCCCCC	.	/	/	.	/	/
COc1cc(C(=O)Nc2cc3c(cc2C)n(C)c(=O)c(=O)n3C)cc(OC)c1OC	/	/	/	/	/	.
CCOc1ccc(NCC(=O)c2ccc(C)cc2)cc1	/	11.2µM	.	.	/	/
CN(CCN1CCc2ccccc2C1)Cc1nc(Cc2ccccc2F)no1	/	.	.	.	/	/
SMILES	12-hLO inh	HTT aggregate	NPSR antagonist	HTT ATP protect	PNC assembly inh	IMPase cell inh
Cc1[nH]c2ccccc2c1C1C(c2ccccc2)=NN=C(C(C)C)N1O (stereo not drawn)	.	.	.	.[10 µM]	-103	.
CC(=O)Nc1ccc(SCC(=O)Nc2cc(C(C)(C)C)nn2-c2ccccc2)cc1	.	.	.	/	-115.1	/
Clc1ccc(Nc2nc(-c3ccccc3)c3ccccc3n2)c(Cl)c1	/	/	/	/	/	.
c1ccc(CNc2ccnc(-c3cccnc3)n2)cc1	/	/	/	.	/	/
Cn1c(C(=O)NCc2cccs2)cc2oc3ccccc3c21	.	?	.	.	.	.
Cn1c(=O)c2c(nc(SCC(=O)OCc3ccccc3)n2C)n(C)c1=O	.	.	.	.	-96	.
O=C(NN=C1CCCCC1)NC1CCCCC1	.	.	.	.[10 µM]	?	.
O=C(c1cccnc1)N1CCN(C(=O)c2ccco2)CC1	.	.	.	.[10 µM]	-100	.

Source: PubChem
